Bioassay records (PubChem)
NLRP3 yeast inh: NALP3 inhibition in yeast | inhibition, % at 10 µM | Yeast reconstituted NLRP3/ASC/caspase-1, beta-gal luminescence, 24 h | hit rate 0.39% among 330,000;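 active = inhibition of 50% or more; inactive = inhibition below 50%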
tim10-1 inh: growth inhibitors of tim10-1 mutant yeast. S. cerevisiae tim10-1 ts strain growth, BacTiter-Glo, 24 h. inhibition, % at 20 µM. hit rate 2.2% among 330,000;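 active = inhibition of at least 40%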;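 also: mutant grown at 25 °C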
SKKanGAS inh: inhibitors of SKKanGAS S. pyogenes growth in kanamycin (SK-promoter or general growth effect); inhibition, % at 7.5 µM; BacTiter-Glo, 6 h; hit rate 1.3% among 300,000; AID 1662;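 active = mean replicate score, as percent of positive control median, at least 50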;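 also: strain carries kanamycin resistance gene driven by streptokinase promoter and grows in 40 µg/ml kanamycin; loss of luminescence reflects streptokinase promoter inhibition or plain growth inhibition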
TIM10 inh: TIM10 yeast growth inhibition; S. cerevisiae TIM10 strain growth, BacTiter-Glo luminescence, 24 h; inhibition, % at 10 µM; AID 463195; hit rate 1.4% among 330,000;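 active = inhibition of 40% or more at the single tested concentration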;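 also: wild-type TIM10 isogenic control strain grown at permissive 25 °C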
tim23-1 inh: tim23-1 yeast growth inhibition; S. cerevisiae tim23-1 growth, BacTiter-Glo luminescence, 24 h; inhibition, % at 20 µM; hit rate 1.3% among 330,000;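 active = growth inhibition of the mutant yeast at or above 50%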;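 also: temperature-sensitive mutant grown at 25 °C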
tim23-1 conf: tim23-1 yeast growth inhibition, confirmed; shares compounds with tim23-1 inh; S. cerevisiae tim23-1 growth, BacTiter-Glo luminescence, 24 h; inhibition, % at 20 µM; hit rate 83% among 4,400;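 active = inhibition above about 39% in either of two replicate wells at 20 µM, limit read from the data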;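 also: temperature-sensitive tim23-1 mutant grown at 25 °C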
Numbers stand for hits; – = inactive; ? = inconclusive; · = not tested or not shown. This is a sample that favours compounds with a hit; in the whole collection about 4.6% have one here.

SMILES	NLRP3 yeast inh	tim10-1 inh	SKKanGAS inh	TIM10 inh	tim23-1 inh	tim23-1 conf
CN(CC(=O)Nc1ccccc1Br)C(=O)CN1CCN(Cc2cccc(Cl)c2)CC1	–	–	·	–	–	·
Cn1nnnc1Sc1ncnc2scc(-c3cc4ccccc4o3)c12	–	–	·	–	70.8	38.5
Cc1c(C(=O)NCc2ccoc2)oc2ccc3c(c12)C(=O)CC(C)(C)O3	–	–	–	–	52	53
O=C(O)CN1C(=O)/C(=C\c2cc(Br)ccc2OCc2ccc(Cl)cc2Cl)SC1=S	–	–	104.8	–	52.8	56.0
Cc1ccc(C(=O)Nc2nc(COc3ccccc3)cs2)s1	–	–	–	–	52	–
COc1ccccc1NC(=S)NC(=O)CC(C)C	–	–	–	–	51	–
Cc1cc(F)ccc1S(=O)(=O)N1CCCCC1CCNC(=O)C(=O)NCc1ccccn1 (centres undefined)	–	–	–	–	–	·
COc1cc2oc(=O)cc(-c3ccc(-c4ccc(O)cc4)cc3)c2c(OC)c1OC	·	–	·	–	56	–
O=C(c1ccc(Br)cc1)c1cc2ccc(O)cc2oc1=O	–	–	–	–	–	·
CSc1ccc(S(=O)(=O)NCC(=O)OCC(=O)N2CC(C)CC(C)C2)cc1[N+](=O)[O-] (centres undefined)	–	–	–	–	–	·
NS(=O)(=O)c1cccc(NC(=O)COC(=O)CNC(=O)c2ccc(-c3ccccc3)cc2)c1	–	–	·	–	–	·
O=C(COc1ccc(Cl)cc1Br)NCC(c1ccco1)N1CCCC1 (centres undefined)	–	–	·	–	–	·
COc1ccccc1N1C(=O)CC(N2CCN(c3ccc(Cl)cc3)CC2)C1=O (centres undefined)	–	–	–	–	–	·
CCn1c(NCc2cccs2)nc2ccccc21	–	–	–	–	–	·
Cc1cc(C(C)(C)C)cc(C)c1C[n+]1ccc2ccccc2c1	–	–	–	–	–	·
COc1ccc(-c2nn(-c3ccccc3)cc2/C=C2/SC(=S)N(CCC(=O)O)C2=O)c(C)c1	–	–	–	–	–	·
Nc1nc(SCC(=O)c2c(N)n(Cc3ccccc3)c(=O)[nH]c2=O)n[nH]1	–	–	–	–	–	·
NC(N)=N/N=C/c1ccc(OCc2ccccc2Cl)cc1	–	–	–	–	59	44
O=C(Nc1ccccc1N1CCN(C(=O)c2ccccc2)CC1)c1ccccc1Cl	–	–	?	–	–	·
O=C(NCc1ccc(F)cc1)C(c1cccnc1)N(C(=O)c1csnn1)c1ccccc1 (centres undefined)	–	–	–	–	–	·
COc1ccc(C(=O)COC(=O)c2cncc(Br)c2)cc1	–	–	·	–	65	75
CC(C)Nc1nc(N)c(C(=O)C23CC4CC(CC(C4)C2)C3)s1	–	–	–	–	53	56
CC(Sc1ccc(Cl)cc1)C(=O)NNC(=O)c1ccccc1O (centres undefined)	–	–	–	–	–	·
CS/C(N)=N/N=C/c1c(O)ccc2ccccc12	–	–	–	–	57.9	69.8
Oc1c(C(c2ccc(Cl)cc2)N2CCCC2)cc(Cl)c2cccnc12 (centres undefined)	–	–	80	–	64	68
SMILES	NLRP3 yeast inh	tim10-1 inh	SKKanGAS inh	TIM10 inh	tim23-1 inh	tim23-1 conf
CCN(CC(=O)NCc1cccs1)C(=O)Cc1ccc(Cl)c(Cl)c1	–	–	·	–	–	·
CC(C)c1ccc(C(=O)CN2C(=O)NC3(CCc4ccccc43)C2=O)cc1 (centres undefined)	–	–	·	–	54	44
CCOc1nc2ccccc2cc1C=O	–	–	–	–	72.3	59.0
c1ccc2c3c([nH]c2c1)-c1[nH]ncc1CC3	–	–	–	–	61	–
O=C(OCC(=O)N1CCN(C(=O)c2ccco2)CC1)c1ccc(Cl)nc1	–	–	·	–	–	·
Cc1ccc(Nc2ccc3nonc3c2[N+](=O)[O-])cc1	–	–	–	–	–	·
O=C(CCc1ccccc1)Oc1ccccc1[N+](=O)[O-]	–	–	–	–	57.2	67.2
Cc1ccc(C(=O)N2C(=O)C(c3ccccc3)Oc3ccccc32)cc1 (centres undefined)	–	–	–	–	68.7	52.9
O=C(Nc1cc(Cl)ccn1)C1(c2ccccc2)CC1(Cl)Cl (centres undefined)	–	–	–	–	55	65
CSCCC(NC(=O)c1cccc(C)c1)C(=O)OCC(=O)Nc1c(C)nn(-c2ccccc2)c1C (centres undefined)	–	–	–	–	–	·
Cc1nn(-c2ccc(Cl)c(Cl)c2Cl)c(=O)c2ccccc12	–	–	–	–	54	46
Cc1ccc(-c2nn(-c3ccccc3)cc2NC(=O)CCl)cc1	–	–	–	–	65	44
CC(=O)c1ccc(N2CCN(C(=O)c3ccc(Br)cc3)CC2)c(F)c1	–	–	–	–	57	–
COc1ccc(-c2nc3ccc(C)cn3c2NCc2ccc3c(c2)OCO3)cc1	–	–	–	–	–	·
CCCCCC(=O)N1CCCC(c2nc(-c3ccc(OC)cc3)no2)C1 (centres undefined)	–	–	–	–	–	·
Cc1ccc2c(Cl)c(C)c(N3CCCCC3)nc2n1	–	–	–	–	67	58
C=C(C)C(O)Cc1c(OC)ccc(C(=O)/C=C/c2ccc(O)cc2)c1O (centres undefined)	–	–	·	–	54	42
CCOc1c(Br)cc(C(=O)N2CCCN(C)CC2)cc1OC	–	–	–	–	–	·
O=C(Nc1ccc(Nc2ccccc2)cc1)c1ccccc1	–	–	–	–	56	60
O=[N+]([O-])c1ccc(N/N=C/c2cccc(O)c2)cc1	–	–	–	–	83	40
COc1ccc(CC(=O)Nc2c3c(nn2-c2ccccc2C)CS(=O)C3)cc1 (centres undefined)	–	–	–	–	97	–
CSc1nc2ccc(NS(=O)(=O)c3ccc(Br)s3)cc2s1	–	–	–	–	61	62
O=[N+]([O-])c1ccc(O)c(/C=N/n2cnnc2)c1	–	–	–	–	–	·
COc1ccc(/C=C2/SC(=S)N(Cc3ccccc3)C2=O)cc1O	–	–	–	–	–	·
Cc1ccc(-c2noc(CN(C(=O)c3ccc4c(c3)OCO4)C(C)C)n2)cc1	–	–	–	–	–	·
SMILES	NLRP3 yeast inh	tim10-1 inh	SKKanGAS inh	TIM10 inh	tim23-1 inh	tim23-1 conf
Cc1ccc(S(=O)(=O)Nc2cc(C)cn(Cc3ccc(F)cc3)c2=O)cc1	–	–	–	–	–	·
COC(=O)[C@]1(Cc2ccccc2)N[C@H](c2ccc(-c3ccc4c(c3)OCO4)cc2)[C@@H]2C(=O)N(C)C(=O)[C@@H]21	–	–	–	–	–	·
O=C(O)c1cc(S(=O)(=O)NCC2COc3ccccc3O2)ccc1Cl (centres undefined)	–	–	·	–	–	·
C/C(=N\Nc1ccc(S(=O)(=O)N2CCCCC2)cn1)c1ccc(O)cc1	–	–	·	–	–	·
CCCNC(=O)c1oc2ccc3c(c2c1C)C(O)CC(C)(C)O3 (centres undefined)	–	–	–	–	–	·
CCCc1nc2sc3ccccc3c(=O)c2c(=O)n1Cc1ccc(OC)cc1	–	–	–	–	52.2	44.6
Cc1ccc(CN2C(=O)C(C)Nc3ncnc(N4CCN(c5ccccn5)CC4)c32)cc1 (centres undefined)	–	–	–	–	–	·
CCCCCN=Cc1c(C)[nH]n(-c2nc3ccccc3s2)c1=O	–	–	–	–	56	48
O=C(/C=C/c1ccc2c(c1)OCO2)c1ccccn1	–	–	–	–	56	44
O=C(NCC1COc2ccccc2O1)c1cccc(S(=O)(=O)N2CCN(c3ccccc3)CC2)c1 (centres undefined)	–	–	·	–	–	·
